# Test results: PubChem BioAssay (Tox21)
# Inconclusive results are not listed. Values without a mark were called inactive. Activity calls are given as the source filed them. Calls follow the shape of the full dose curve.
# Assay: qHTS assay to identify small molecule agonists of the hypoxia (HIF-1) signaling pathway - cell viability counter screen (AID 1224844); also: nearly all actives have a fitted effect of over 50% in size
# Details: HRE-bla ME-180 viability, CellTiter-Glo luminescence, 17 h; series mostly up to 76.8 µM; activity change, negative = cytotoxicity: at the top concentration
# Description: National Center for Advancing Translational Sciences [NCATS]
# NIH Chemical Genomics Center [NCGC]
# U.S. Environmental Protection Agency [EPA]
# National Institutes of Environmental Health Sciences [NIEHS]
# National Toxicology Program [NTP]
# U.S. Food and Drug Administration [FDA]
# Hypoxia-inducible factor-1 (HIF-1) is the major hypoxia-regulated transcription factor that controls cellular responses to low oxygen concentration. HIF-1 is composed of two subunits: hypoxia responsive HIF-1-alpha and constitutively expressed HIF-1-beta, which is also known as aryl hydrocarbon receptor nuclear translocator. During hypoxic conditions, HIF-1-alpha heterodimerizes with HIF-1-beta and translocates into the nucleus where the HIF-1 complex binds to the hypoxia-response element (HRE) and activates expression of target genes such as VEGF (vascular endothelial growth factor). The HIF-1 pathway is essential to normal growth and development, and is involved in the pathophysiology of cancer, inflammation, and ischemia.
# Using a beta-lactamase reporter-gene under control of the hypoxia response element, a cell-based assay [CellSensor(TM) HRE-bla ME-180 from Life Technologies, Carlsbad, CA] was used to measure hypoxia-induced signaling. Tox21 10K library compounds were measured for their ability to induce the reporter gene activity. The cytotoxicity of the Tox21 compound library against HRE-bla ME-180 cell line was tested in parallel by measuring cell viability using CellTiter-Glo assay (Promega, Madison, WI) in the same assay wells.
# Tox21 Assay Protocol Summary:
# HRE-bla ME-180 cells were dispensed at 2,000 cells per well in 6 uL of assay medium containing 0.5% dialyzed FBS into black wall/clear-bottom 1536-well plates using a Multidrop Combi (Thermo Scientific, Waltham, MA) dispenser. After the assay plates were incubated at 37C and 5% CO2 for 5 hrs, 23 nL of compounds dissolved in DMSO, positive controls or DMSO only was transferred to each well of the assay plate using a Pintool station (Kalypsys, San Diego, CA). The assay plates were incubated at 37C and 5% CO2 for 17 hrs. One uL of LiveBLAzerTM B/G FRET substrate (CCF4-AM) (Life Technologies) was added to each well using a Flying Reagent Dispenser (FRD, Aurora Discovery, San Diego, CA). After 2 hr incubation at room temperature, fluorescence intensity (405 nm excitation, 460 nm and 530 nm emissions) was measured using an Envision plate reader (PerkinElmer, Shelton, CT). For cytotoxicity, 4 ul/well of CellTiter-Glo reagent was added into the assay plates using an FRD. After 30 min incubation at room temperature, the luminescence intensity was measured using a ViewLux plate reader (PerkinElmer).
# % is scaled to controls: 0 for no effect and ±100 for the full control effect; potency is read from the fitted curve at half-maximal effect.
SMILES,Potency,"activity change, negative = cytotoxicity"
CCCCCCCCCCCCOCCOS(=O)(=O)O,43.6 µM (active),–
C=CCc1cc(OC)c(O)c(C(=O)NCCO)c1,–,8.84% [at 35.3 µM]
C=CCCCCCCCCO,–,-13.1%
C[C@]12C(=O)OC(=O)[C@H]1[C@H]1C=C[C@@H]2C1,–,1.55%
CC(C)(C)C1CCCCC1=O (stereo not given),–,5.84%
COC(=O)N[C@H](C(=O)N[C@@H](Cc1ccccc1)[C@@H](O)CN(Cc1ccc(-c2ccccn2)cc1)NC(=O)[C@@H](NC(=O)OC)C(C)(C)C)C(C)(C)C,–,-1.58% [at 35.3 µM]
OC[C@H]1O[C@@H](O[C@H]2[C@H](O)[C@@H](O)[C@H](O)O[C@@H]2CO)[C@H](O)[C@@H](O)[C@H]1O,–,0.908%
Cc1nc(N)nc(N)c1-c1ccc(Cl)c(Cl)c1,–,7.59% [at 35.3 µM]
CCc1cc(Cl)c(OC)c(C(=O)NC[C@@H]2CCCN2CC)c1O,–,-7.98% [at 35.3 µM]
CCOc1ccccc1N,–,0.0257%
O=C(O)c1ccccc1Nc1cc(Cl)ccc1C(=O)O,–,5.17% [at 15.8 µM]
Cc1ccc(C)c(N)c1,–,5.19%
CCOc1ccc(NS(=O)(=O)c2ccc(N)cc2)nn1,–,0.45% [at 35.3 µM]
CCOC(=O)c1cc(=O)c2c(OCC(COc3cccc4oc(C(=O)OCC)cc(=O)c34)OC(=O)[C@@H](N)CCCCN)cccc2o1,–,-0.774% [at 35.3 µM]
Cc1cccc(C)c1NC(=O)CN1CCCCCC1,–,1.02% [at 35.3 µM]
CCOC(=O)COc1ccc2c(c1)CC(NCC(O)c1cccc(Cl)c1)CC2 (stereo not given),–,11.1%
Cc1ccc(C(C)C)cc1O,–,-0.256%
CCc1nnc(NS(=O)(=O)c2ccc(N)cc2)s1,–,4.43% [at 35.3 µM]
CCCCC1CCC(=O)O1 (stereo not given),–,1.5%
CCCN(CCC)C(=O)C(CCC(=O)O)NC(=O)c1ccccc1 (stereo not given),–,-1.62% [at 35.3 µM]

SMILES,Potency,"activity change, negative = cytotoxicity"
COC(=O)C(C)O (stereo not given),–,6.52%
NC/C=C/C(=O)O,–,8.26% [at 35.3 µM]
O=Cc1ccc(O)c(O)c1O,–,-2.25% [at 35.3 µM]
CCCCCCC,–,-1.32%
CCOC(=O)c1ccccc1O,–,-2.5% [at 35.3 µM]
CCCC1CCC(=O)O1 (stereo not given),–,-14.2%
Cc1ccsc1C(=CCCN1CCC[C@@H](C(=O)O)C1)c1sccc1C,–,0.923% [at 35.3 µM]
NS(=O)(=O)c1cc(-c2nn[nH]n2)c(NCc2cccs2)cc1Cl,–,-0.847% [at 35.3 µM]
CCC(=O)Nc1ccc(O)cc1,–,0.371% [at 35.3 µM]
CC(C)(C)c1cccc(O)c1,–,10.3%
CCCCNc1ccc(C(=O)OCCN(CC)CC)cc1,–,-0.267% [at 35.3 µM]
O=C(Cl)c1cccc([N+](=O)[O-])c1,–,-7.3%
Cc1cc2nc(N)sc2cc1C,–,-13.7%
CC/C=C\CCOC(=O)C(C)C,–,10.4%
CCCC(CCC)(C(=O)OCC)C(=O)OCC,–,3.75% [at 35.3 µM]
CC(C)NC[C@@H](O)COc1cccc2ccccc12,–,2.06% [at 35.3 µM]
CCCCC(=O)O[C@]1(C(=O)CO)[C@H](C)C[C@H]2[C@@H]3CCC4=CC(=O)C=C[C@]4(C)[C@@]3(F)[C@@H](O)C[C@@]21C,–,-12.3% [at 35.3 µM]
CCCNC(C)(C)COC(=O)c1ccccc1,–,1.54% [at 35.3 µM]
O=C(O)C(=O)Cc1c[nH]c2ccccc12,–,0.584%
CC(C)Nc1nc(N)nc(Cl)n1,–,11%
